The panel holds about 79,000 compounds, 15% with a hit somewhere; the sample as a whole holds those more often. Values without a mark were called inactive. Calls of active or inactive are those of the source. Cut-off read from the data, not from the text of the source: active = growth inhibition above about 70%; inactive = the rest.
Columns and labels:
[1] = NCI Yeast Anticancer Drug Screen. Data for the rad50 strain (AID 155);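 note: 0% = growth of vehicle-only cultures of the same strain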; conditions: S. cerevisiae rad50 strain growth inhibition; at 50.0 µM; stronger effect = higher value
Method in brief: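 Readout: growth inhibition relative to vehicle-treated cultures. Compound exposure was carried out in a genetically defined yeast strain deficient in DNA damage repair.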

[2] = NCI Yeast Anticancer Drug Screen. Data for the mec2-1 strain (AID 157); conditions: S. cerevisiae mec2-1 strain, at 50.0 µM, stronger effect = higher value
Method in brief: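 Yeast mec2-1 mutant treated with compound. Readout: growth inhibition vs vehicle controls.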

[3] = NCI Yeast Anticancer Drug Screen. Data for the sgs1 mgt1 strain (AID 161);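 note: 0% = growth of cultures given vehicle only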; conditions: S. cerevisiae sgs1 mgt1 strain, at 50.0 µM, stronger effect = higher value
Method in brief: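 Test agents were incubated with a DNA-repair-mutant yeast strain. Growth was then read and compared against vehicle-treated controls.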

[4] = NCI Yeast Anticancer Drug Screen. Data for the cln2 rad14 strain (AID 165);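 note: 0% = growth equal to vehicle treated cultures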; conditions: S. cerevisiae cln2 rad14 strain, at 50.0 µM, stronger effect = higher value
Method in brief: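 cln2 rad14 yeast strain; compound exposure; growth inhibition read vs vehicle controls.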

[5] = NCI Yeast Anticancer Drug Screen. Data for the bub3 strain (AID 167); conditions: S. cerevisiae bub3 mutant strain, at 50.0 µM, stronger effect = higher value
Method in brief: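 Readout: yeast growth inhibition, expressed relative to vehicle-only wells. The test organism is a mutant strain from a panel with lesions in DNA repair or checkpoint genes.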

[6] = NCI Yeast Anticancer Drug Screen. Data for the mlh1 rad18 strain (AID 175); conditions: S. cerevisiae mlh1 rad18 strain growth inhibition; at 50.0 µM; stronger effect = higher value
Method in brief: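 Yeast w/ defined DNA-repair lesions; compound exposure; growth vs vehicle controls → % inhibition.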

| SMILES | growth inhibition [1] | growth inhibition [2] | growth inhibition [3] | growth inhibition [4] | growth inhibition [5] | growth inhibition [6] |
| --- | --- | --- | --- | --- | --- | --- |
| CCSc1ccc2c3c(cccc13)C(=O)N(CCc1ccccn1)C2=O | -0.6% | -14.1% | 11.8% | 2.25% | 6.2% | 2.8% |
| CC(=O)OC1OC(COC(c2ccccc2)(c2ccccc2)c2ccccc2)C(OCc2ccccc2)C(OCc2ccccc2)C1OC(C)=O (configuration not stated) | -14.3% | -18.1% | -21.1% | 13.3% | 0.45% | 1.65% |
| COc1ccc(C2CCCCCC2OC(=O)c2ccc([N+](=O)[O-])cc2)c(OC)c1OC (configuration not stated) | 16% | 11.5% | -2.45% | 42.9% | 2.6% | 1.7% |
| C[Si]1(C)CC[Si](C)(C)OS(=O)(=O)O1 | 8.2% | -8.35% | -4.75% | -49.8% | -9.05% | 3.6% |
| CCCSCCC(N)C(=O)O (configuration not stated) | -33.2% | -15.9% | 0.55% | -5.7% | -2.9% | -4.95% |
| C=CCN1C=CC=C/C1=C\C=C(/C#N)C(=O)OCC | 10.8% | 12.7% | 7.8% | -15.2% | -8.65% | 7.35% |
| O=C(c1nc2cc([N+](=O)[O-])ccc2[nH]c1=O)C(O)c1ccco1 (configuration not stated) | -8.65% | -25.4% | -25.2% | 13.9% | -35% | -6.35% |
| CCCC1OCC(CC)([N+](=O)[O-])CO1 (configuration not stated) | 19.6% | 15.7% | 18.1% | 9.3% | -0.85% | -5.7% |
| Cn1cnc2ncnc(Oc3ccc(Cl)cc3)c21 | -13.5% | -10.3% | -2.95% | 4.45% | -27.1% | -14.1% |
| CCOC(=O)C(CCCBr)(C(=O)OCC)N1C(=O)c2ccccc2C1=O | 20.8% | -13.3% | 10.9% | 18.2% | 31.8% | 12.6% |
| CSc1ccc(NC(=O)NNP(=S)(Oc2ccc(C(C)(C)C)cc2)Oc2ccc(C(C)(C)C)cc2)cc1 | -10.7% | -18.1% | 0.5% | 13.8% | -5.75% | -6.2% |
| Cc1cccc(O)c1C(=O)O | -8.15% | -12% | -15.6% | -9.45% | 9.05% | -0.25% |
| Cc1cc(-c2ccc(Cl)cc2)c(C#N)c(=S)n1C1OC(CO)C(O)C(O)C1O (configuration not stated) | -19.4% | -11% | -5.3% | 2.8% | -2.95% | 2.8% |
| O=C(OCC1CCCO1)c1ccccc1 (configuration not stated) | 8.4% | 13.2% | -15.3% | -18.4% | -8.75% | -11% |
| Cn1c(N)cc(=O)n(C)c1=O | 22.6% | 3.95% | 18% | 0.1% | 17.5% | 27% |
| CC(C)(O)C(O)(c1ccccc1)c1ccccc1 | 2.65% | 2.75% | 16.7% | 6.5% | 5.95% | 12.8% |
| Cc1c(C(=O)NNc2ccccc2)n2c(=S)[nH]nc2c2ccccc12 | 33.2% | 10.1% | -7.85% | 8.6% | -14.8% | 45.8% |
| CCN(CC)CCC1(C#N)Cc2ccccc2N(CC)c2ccccc21 (configuration not stated) | 41.8% | 5.05% | 9.45% | 15.6% | 7.3% | -19.6% |
| N#CC1=C(c2ccccc2)C(=C2Nc3ccccc3N2)C2S/C(=C\c3ccccc3)C(=O)N2C1=N (configuration not stated) | 21.2% | -12.3% | 10.4% | -31.1% | 4.45% | 26.8% |

| SMILES | growth inhibition [1] | growth inhibition [2] | growth inhibition [3] | growth inhibition [4] | growth inhibition [5] | growth inhibition [6] |
| --- | --- | --- | --- | --- | --- | --- |
| CCCCI(O)OS(=O)(=O)c1ccc(C)cc1 | 5.65% | 3.1% | -2.85% | -7.7% | -3.9% | -32.6% |
| COc1c2occc2c(Br)c2ccc(=O)oc12 | 13% | 0.35% | 19.4% | 7.45% | 51.8% | 8.6% |
| O=C(Nc1ccccn1)c1ccc([N+](=O)[O-])cc1 | 33% | 7.95% | 15.4% | 5.45% | -1.8% | -2.4% |
| COc1ccc2ccccc2c1Cc1c(O)ccc2ccccc12 | 15.7% | -4.55% | 0.75% | -40% | -3.1% | 8% |
| CCCC(C)CCCC(=O)c1ccc2cc(OC)ccc2c1 (configuration not stated) | -34.2% | -16.8% | -14.5% | -33.3% | -2% | -29.9% |
| Nc1c(Cl)ncnc1Nc1cccc(C(F)(F)F)c1 | 9.9% | 38.4% | 53.1% | 10.1% | 41.6% | 66.5% |
| O=C(O)C(SSC(C(=O)O)(c1ccccc1)c1ccccc1)(c1ccccc1)c1ccccc1 | 71.8% (active) | 21.5% | 54.6% | 36% | 12% | 38% |
| COC(=O)N1CCC(Sc2ccccc2)C2(CCSc3ccccc3)CCC=C12 (configuration not stated) | -2.2% | -2.95% | 5% | -28.1% | -27.6% | -12.6% |
| O=C(O)[C@@H]1[C@@H]2C[C@@H]3[C@H](OC(=O)[C@@H]31)[C@@H]2O | -20.9% | -12.2% | -25.4% | 1.9% | -15.8% | -41.4% |
| Cc1ccc(-n2cnc(C(=N)C#N)c2N)cc1 | -15.6% | -31.7% | -10% | -12.1% | 9.55% | -13.1% |
| O=C(Nc1cccc2c1[nH]c1c(-c3ccccc3)nccc12)c1ccccc1[N+](=O)[O-] | 58.1% | 45.1% | 49.2% | 23.2% | 42.6% | 51.5% |
| COC1=C(NCC(C)C)C(=O)C(OC)=C(NCC(C)C)C1=O | -3.05% | 8.75% | 1.7% | -57.7% | 3.25% | -12.1% |
| c1ccc(N(c2ccccc2)C(c2ccccc2)(c2ccccc2)c2ccccc2)cc1 | 12.6% | -2.65% | 1.1% | -36.3% | -0.85% | 7.85% |
| CCOc1nc(C)cc(C(=O)OC)c1C#N | 18.4% | 15.7% | 19.6% | 17.4% | 0.3% | 2% |
| O=C1NS(=O)(=O)c2cc(Cl)ccc21 | -34.3% | -22.1% | -23.8% | -18.4% | -1.85% | -12.8% |
| CCCC1CCN(c2ccc([N+](=O)[O-])cc2[N+](=O)[O-])CC1 | 1.75% | -4.75% | 9.65% | -19.2% | 38.2% | -1.15% |
| Cc1c(C)c(C)c(Br)c(C)c1C | -6.7% | -5.05% | -14% | -17.6% | 1.15% | 0.65% |
| O=C(O)c1ccccc1Nc1ccccc1 | 5.75% | -22.1% | 3.8% | -22.4% | -0.75% | -10% |

From PubChem BioAssay (NCI)
